From PubChem BioAssay (NCI)
The panel holds about 83,000 compounds, 20% with a hit somewhere; the sample as a whole holds those more often.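 Treatment: one concentration, 48 hours, 96-well format. Scoring: percent growth, with anything below 10 considered active.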 The source made the active and inactive calls.

Tests used:
Test in all cases: NCI-60 one-dose screen, 48 h (100 = growth as untreated, 0 = no growth, -100 = all killed)
Settings in all cases: 10 µM unless noted
T-47D breast = system: T-47D breast
BT-549 breast = system: BT-549 breast
MDA-MB-435 melanoma = system: MDA-MB-435 melanoma
SW-620 colon = system: SW-620 colon
MCF7 breast = system: MCF7 breast
HCT-116 colon = system: HCT-116 colon
HCC-2998 colon = system: HCC-2998 colon
KM12 colon = system: KM12 colon

Measured: growth

CC1=NC2=Nn3c(c4cnn(-c5ccccc5)c4n/c3=N\N)NN2C(c2ccccc2)=C1
inactive: T-47D breast 94.1% | BT-549 breast 95.4% | MDA-MB-435 melanoma 92.3% | SW-620 colon 86.8% | MCF7 breast 87.8% | HCT-116 colon 99.3% | HCC-2998 colon 99.2% | KM12 colon 92.9%

CSc1nc(N)c(NS(=O)(=O)c2ccc(C(C)=O)cc2)c(=O)[nH]1
inactive: T-47D breast 102% | BT-549 breast 98.4% | MDA-MB-435 melanoma 102% | SW-620 colon 102% | MCF7 breast 85.9% | HCT-116 colon 92.7% | HCC-2998 colon 112% | KM12 colon 103%

N#CC(C#N)N=Nc1ccc(Br)cc1
active: T-47D breast 8.56%
inactive: BT-549 breast 49.2% | MDA-MB-435 melanoma 71.7% | SW-620 colon 18.4% | MCF7 breast 19.4% | HCT-116 colon 13.4% | HCC-2998 colon 46% | KM12 colon 80.8%

CCN(CC)c1ccc(\C=N/N=C(N)/C(N)=N\N=C/c2ccc(N(CC)CC)cc2)cc1
inactive: T-47D breast 104% | BT-549 breast 104% | MDA-MB-435 melanoma 101% | SW-620 colon 104% | MCF7 breast 106% | HCT-116 colon 105% | HCC-2998 colon 114% | KM12 colon 106%

CC(C)c1ccc(C(=O)Nc2nc3ccc(O)c(CN(C)C)c3s2)cc1
inactive: T-47D breast 77.8% | BT-549 breast 73.6% | MDA-MB-435 melanoma 55.4% | SW-620 colon 36.2% | MCF7 breast 80.5% | HCT-116 colon 47.3% | HCC-2998 colon 63.7% | KM12 colon 36%

Nc1ncnc2c1N=C(c1ccc(Br)cc1)CC(c1cccc(Nc3ccnc4cc(C(F)(F)F)ccc34)c1)N2 (centres undefined)
inactive: T-47D breast 68.6% | BT-549 breast 105% | MDA-MB-435 melanoma 38.3% | SW-620 colon 64.1% | MCF7 breast 22% | HCT-116 colon 32.8% | HCC-2998 colon 67.2% | KM12 colon 60.2%

CCOCCNC1=C(Cl)C(=O)c2ccccc2C1=O
inactive: T-47D breast 90.8% | BT-549 breast 107% | MDA-MB-435 melanoma 104% | SW-620 colon 110% | MCF7 breast 69.1% | HCT-116 colon 88.1% | HCC-2998 colon 112% | KM12 colon 91.4%

COc1ccc(/C=C/C(=O)c2cc3c(N)c(C(=O)Nc4cccc5ccccc45)sc3nc2C)cc1
active: MDA-MB-435 melanoma -18.8%
inactive: T-47D breast 66.4% | BT-549 breast 87.5% | SW-620 colon 24.8% | MCF7 breast 13.5% | HCT-116 colon 86.6% | HCC-2998 colon 94.9% | KM12 colon 74.4%

C=C(C)[C@@H]1CC[C@]2(C(=O)N3CCOCC3)CC[C@]3(C)[C@H](CC[C@@H]4[C@@]5(C)C/C(=C/c6ccncc6)C(=O)C(C)(C)[C@@H]5CC[C@]43C)[C@@H]12
inactive: T-47D breast 26.5% | BT-549 breast 73.4% | MDA-MB-435 melanoma 62.3% | SW-620 colon 50.3% | MCF7 breast 28.9% | HCT-116 colon 32.4% | HCC-2998 colon 58.7% | KM12 colon 52.2%

CC(=O)N1N=C(c2ccc(Nc3nc(Nc4ccccc4)nc(Nc4ccccc4)n3)cc2)CC1c1ccccc1 (centres undefined)
inactive: T-47D breast 46.5% | BT-549 breast 87.2% | MDA-MB-435 melanoma 101% | SW-620 colon 99% | MCF7 breast 67.5% | HCT-116 colon 77.1% | HCC-2998 colon 99.2% | KM12 colon 89.6%

N#CSCC1CC(O)(c2ccccc2)CC(c2ccc(F)cc2)O1 (centres undefined)
active: BT-549 breast -9.66% | MDA-MB-435 melanoma 0.665% | SW-620 colon -58.8% | MCF7 breast -17% | HCT-116 colon -60.4% | KM12 colon -49.3%
inactive: T-47D breast 12.5% | HCC-2998 colon 72%

CCCCCCCCCCCCCCCCCCOc1ccccc1CC(=O)OCC[N+](C)(C)C
active: KM12 colon -27.4%
inactive: T-47D breast 28.8% | BT-549 breast 46.5% | MDA-MB-435 melanoma 31.5% | SW-620 colon 23.9% | MCF7 breast 34% | HCT-116 colon 30.6% | HCC-2998 colon 27.9%

CCCCNC(=O)Oc1ccc(/C(=C(/C)Cc2ccc(OC)cc2)c2ccc(OCCN3CCCC3)cc2)cc1
inactive: T-47D breast 32.4% | BT-549 breast 73.8% | MDA-MB-435 melanoma 55.8% | SW-620 colon 72.7% | MCF7 breast 17.7% | HCT-116 colon 39.3% | HCC-2998 colon 64.7% | KM12 colon 55.3%

COc1ccc(C(=O)C/C(=C\c2ccc(Cl)cc2)C(=O)NCc2ccccc2)cc1
inactive: T-47D breast 65.3% | BT-549 breast 110% | MDA-MB-435 melanoma 68.8% | SW-620 colon 98.2% | MCF7 breast 86.1% | HCT-116 colon 82.5% | HCC-2998 colon 93.1% | KM12 colon 99.7%

O=C(CSC(=S)n1cnnc1)NC(=O)c1ccccc1
inactive: T-47D breast 100% | BT-549 breast 102% | MDA-MB-435 melanoma 113% | SW-620 colon 103% | MCF7 breast 99.3% | HCT-116 colon 112% | HCC-2998 colon 104% | KM12 colon 103%

CCn1c(SCC(=O)N/N=C(\C)c2ccc(Cl)cc2)nc2c1c(=O)n(C)c(=O)n2C
inactive: T-47D breast 98.3% | BT-549 breast 99% | MDA-MB-435 melanoma 100% | SW-620 colon 95.1% | MCF7 breast 95.8% | HCT-116 colon 102% | HCC-2998 colon 102% | KM12 colon 101%

Cc1cc(N2CCCCC2)cc(C)c1-c1csc(NC(=O)c2ccncc2)n1
inactive: T-47D breast 34.3% | BT-549 breast 57.6% | MDA-MB-435 melanoma 37.1% | SW-620 colon 69.9% | MCF7 breast 32.6% | HCT-116 colon 20.7% | HCC-2998 colon 97.4% | KM12 colon 64.5%

CCCn1cc2c(=O)nc3sc(Cc4ccccc4)c(C)n3c2n1
inactive: T-47D breast 84.8% | BT-549 breast 106% | MDA-MB-435 melanoma 106% | SW-620 colon 101% | MCF7 breast 91.6% | HCT-116 colon 102% | HCC-2998 colon 104% | KM12 colon 94.4%

CC1(C)CC(=O)C2=C(C1)N(c1ccc(OC(F)(F)F)cc1)C(N)=C(C#N)C2c1ccc(Br)cc1F (centres undefined)
inactive: T-47D breast 78.9% | BT-549 breast 69.1% | MDA-MB-435 melanoma 93.1% | SW-620 colon 69.9% | MCF7 breast 83.3% | HCT-116 colon 46.7% | HCC-2998 colon 88.4% | KM12 colon 89.5%

CCOC(=O)C#Cc1c(C(=O)OCC)nnn1Cc1ccc([N+](=O)[O-])cc1
active: SW-620 colon -40.5% | MCF7 breast 6.62%
inactive: T-47D breast 23.8% | BT-549 breast 80.2% | MDA-MB-435 melanoma 75.2% | HCT-116 colon 43.4% | HCC-2998 colon 81.1% | KM12 colon 92%

CC(=O)Oc1ccc(C)cc1C
inactive: T-47D breast 97.9% | BT-549 breast 90.8% | MDA-MB-435 melanoma 113% | SW-620 colon 108% | MCF7 breast 77.7% | HCT-116 colon 98.3% | HCC-2998 colon 112% | KM12 colon 103%

COC(=O)c1cc(N=C2NC(=O)/C(=C/C=C/c3ccccc3)S2)ccc1O
inactive: T-47D breast 32.8% | BT-549 breast 48.5% | SW-620 colon 31.4% | MCF7 breast 17.9% | HCT-116 colon 18.2% | HCC-2998 colon 49.1% | KM12 colon 23.1%
active: MDA-MB-435 melanoma -35.6%

Cc1ccc(NC(=O)Cn2cc(CN3CCN(c4ccnc5cc(Cl)ccc45)CC3)nn2)cc1
inactive: T-47D breast 86.5% | BT-549 breast 81.5% | MDA-MB-435 melanoma 94.5% | SW-620 colon 88.6% | MCF7 breast 79.4% | HCT-116 colon 96.9% | HCC-2998 colon 97.3% | KM12 colon 85.8%

Oc1ccc(Cl)cc1/C=N\NC(=S)N/N=C/c1cc(Cl)ccc1O
inactive: T-47D breast 49.9% | BT-549 breast 52.7% | MDA-MB-435 melanoma 33.9% | SW-620 colon 50.3% | MCF7 breast 28.3% | HCT-116 colon 16% | HCC-2998 colon 41.3% | KM12 colon 28.6%

C/C(Cc1ccc(Cl)cc1)=C(\c1ccc(O)cc1)c1ccc(Cl)cc1
inactive: T-47D breast 82.1% | BT-549 breast 98.1% | MDA-MB-435 melanoma 93% | SW-620 colon 95.4% | MCF7 breast 102% | HCT-116 colon 71.6% | HCC-2998 colon 91.9% | KM12 colon 88.6%

O=C1/C(=C/c2ccc([N+](=O)[O-])cc2)COc2ccc(O)cc21
active: SW-620 colon -11.7% | MCF7 breast 5.28% | HCT-116 colon -5.5%
inactive: T-47D breast 79.4% | BT-549 breast 95% | MDA-MB-435 melanoma 82.4% | HCC-2998 colon 98.5% | KM12 colon 48%

Nc1cc(C(=O)NC[C@H]2CN(c3ccc(N4CCC(C(=O)O)CC4)cc3)C(=O)O2)ccc1Cl
inactive: T-47D breast 98.3% | BT-549 breast 104% | MDA-MB-435 melanoma 108% | SW-620 colon 97.7% | MCF7 breast 95.3% | HCT-116 colon 105% | HCC-2998 colon 107% | KM12 colon 100%

Clc1ccc2c(NC3CCC(N4CCOCC4)CC3)ccnc2c1 (centres undefined)
inactive: T-47D breast 58% | BT-549 breast 67.4% | MDA-MB-435 melanoma 86.3% | SW-620 colon 85.4% | MCF7 breast 63.7% | HCT-116 colon 47% | HCC-2998 colon 77.8% | KM12 colon 96.4%
